Sampled rows, rich in hits. Any-hit rate of the full collection: about 1.4%.
ASM inhibitor = Inhibitors of Secretory Acid Sphingomyelinase (S-ASM): qHTS; placental ASM, HMU-PC fluorogenic substrate, 60 min; Potency, µM (series often up to 57.5 µM), inactives show top-dose activity change, negative = inhibition, actives largely listed as inhibitors; 340,000 tested, 0.006% active; AID 504937, 2011; also: potency is read from the fitted curve at half-maximal effect
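qHTS format. ASM enzyme prepared from human placenta hydrolyses the fluorogenic substrate HMU-PC0 (9 uM final) over 60 min at 37 °C after a 10 min compound preincubation.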
PTAP TSG101 blk = qHTS Assay for Iinhibitors of HIV-1 Budding by Blocking the Interaction of PTAP/TSG101; Tumor susceptibility gene 101 protein (Homo sapiens), Q99816; Fluorescence polarization, FITC-PTAP peptide / Tsg101 binding; Potency, µM (doses to about 115 µM), without a hit: at the highest dose activity change, negative = inhibition, usual class: inhibitors; 340,000 tested, under 10 active; AID 493005, 2010; active = well fitted inhibition curve with a large enough effect in the main read-out, with a control signal flat, not every such curve was filed as active; inconclusive = small, poorly fitted or top-dose-only effect, or effect the other way, or a change in a side signal; inactive = no such curve, though single readings can be large or run the other way; also: potency is read from the fitted curve at half-maximal effect; % of control where 0% means no effect
Target sequence (Q99816 whole entry, looked up): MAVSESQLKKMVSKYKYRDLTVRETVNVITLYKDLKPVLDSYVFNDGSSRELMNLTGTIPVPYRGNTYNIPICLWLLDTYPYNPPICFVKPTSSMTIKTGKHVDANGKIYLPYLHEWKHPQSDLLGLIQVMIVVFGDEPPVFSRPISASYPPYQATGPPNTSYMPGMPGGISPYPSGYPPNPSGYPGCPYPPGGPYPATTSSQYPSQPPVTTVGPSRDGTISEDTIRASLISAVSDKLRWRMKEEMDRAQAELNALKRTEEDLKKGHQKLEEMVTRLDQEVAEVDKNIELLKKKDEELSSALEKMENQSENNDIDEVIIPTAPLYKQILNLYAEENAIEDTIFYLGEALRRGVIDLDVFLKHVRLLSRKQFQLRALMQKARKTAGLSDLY
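Tsg101 binding domain (10 uM final) was mixed with compound and a FITC-labeled PTAP peptide (50 nM final) in HEPES pH 7.5 buffer with NaCl, Tween 20, EDTA and TCEP; fluorescence polarization was read after 20 min at r.t.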
Vif-A3F inh = qHTS for Inhibitors of Vif-A3F Interactions: qHTS; 390,000 tested, 0.2% active; Potency, µM (titrated, usually from 46.1 µM), inactives show at the highest dose activity, negative = active; AID 602313, 2012; HeLa A3F-eYFP + Vif (tagged APOBEC3F with the HIV-1 protein that degrades it), YFP fluorescence increase; also: potency is read from the fitted curve at half-maximal effect; % of control where 0% means no effect; nearly all actives have a fitted effect of over 65% in size
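HeLa cells stably expressing Vif plus C-terminally eYFP-tagged A3F were seeded, incubated overnight at 37 deg C, dosed with compound, incubated overnight again at 37 deg C. Yellow fluorescence (Ex 488/Em 500-530) reported blocked Vif-mediated A3F-eYFP degradation.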
Vif-A3G inh = qHTS for Inhibitors of Vif-A3G Interactions: qHTS | DNA dC->dU-editing enzyme APOBEC-3G (Homo sapiens), Q9HC16 | HeLa A3G-eYFP + Vif (tagged APOBEC3G with the HIV-1 protein that degrades it), YFP fluorescence, overnight | Potency, µM (titrated, usually from 46.1 µM), for inactives: at the top dose activity, negative = active, usual class: inhibitors | 410,000 tested, 0.076% active | AID 602310, 2012; also: potency is read from the fitted curve at half-maximal effect; % is scaled to controls: 0 for no effect and ±100 for the full control effect; nearly all actives have a fitted effect of over 60% in size
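Read-out is eYFP fluorescence (Ex 488/Em 500-530) from Vif-expressing HeLa A3G-eYFP cells; more signal means A3G escaped Vif-mediated degradation. Cells plated overnight, compound pinned in, incubated overnight at 37 deg C.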
pAkt inh = HTS Assay for Inhibitors of Akt Phophorylation: Primary Screen. Neuro2A IGF-stimulated pAkt S473 HTRF, 20 min; active compounds read low. activity change, % for hits at 50 µM. 360,000 tested, 0.32% active; in the data active = activity change below about -80%; inconclusive = mostly about -51% to -80%; also: % is scaled to controls: 0 for no effect and ±100 for the full control effect
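Neuro2A cells (4,500/well, DMEM with 0.5% FBS) were treated with compound at a single 50 µM final concentration, stimulated with 6 nM IGF for 20 min at 37 °C, and lysed. Phospho-Akt Ser473 was read by HTRF as 665/615 ratio ×10^4.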
12-LOX inh = Primary qHTS assay for inhibitors of human arachidonate 12S-lipoxygenase (ALOX12): Round 2. purified 12hLO, xylenol orange hydroperoxide absorbance. Potency, µM (series often up to 108 µM), without a hit: top-dose activity change, negative = inhibition, hits mostly inhibitors. 580,000 tested, 1.1% active; also: potency is read from the fitted curve at half-maximal effect; % is scaled to controls: 0 for no effect and ±100 for the full control effect
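Purified human 12hLO (150 nM final) in 25 mM Hepes, 0.01% Triton X-100, pH 7.0 was preincubated 15 min at room temperature with compound. Then 40 uM arachidonic acid was added, 30 min. Hydroperoxide was read by Fe-XO absorbance ratio 573/405 nm.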
Active calls of the source: *; i = inactive; u = inconclusive; x = no result shown. Unless noted, calls follow the shape of the dose curve; as a rule, active = well fitted curve in the direction sought with a large enough effect; inconclusive = small, poorly fitted or top-dose-only effect, or another doubt; inactive = no such curve, though single readings can be large; an effect the other way counts as inactive or inconclusive.

SMILES	ASM inhibitor	PTAP TSG101 blk	Vif-A3F inh	Vif-A3G inh	pAkt inh	12-LOX inh
Cc1cc(NS(=O)(=O)c2ccc(NC(=S)NC(=O)c3ccc(Cl)cc3Cl)cc2)no1	-20%	-1%	-5%	-14%	i	32µM*
S=C(Nc1cccc2ccccc12)NN1CCOCC1	4%	-3%	-5%	2%	i	0%
COc1ccc2[nH]cc(/C=C/c3cc[n+](C)cc3)c2c1	u	u	13µM*	11µM*	i	u
O=S(=O)(NC[C@H]1O[C@@H](CO)[C@@H](O)[C@H]1N1CCN(c2ccccn2)CC1)c1ccc(Cl)cc1	x	x	x	x	x	18µM*
COc1ccc(C)cc1NC(=O)CNC(=O)CNc1cccc(Cl)c1	x	x	x	x	x	-9%
CCCN1CCN(C(=O)c2cc3c(s2)CCN(C(=O)c2ccc(F)cc2)C3)CC1	x	x	x	x	x	41%
COc1ccccc1-n1cnnc1SCC(=O)NC(C)c1ccc(-c2ccccc2)cc1 (stereo unspecified)	x	x	x	x	x	1.6µM*
COc1ccc(-n2nnnc2C(C2CC2)N2CCN(C/C=C/c3ccccc3)CC2)cc1 (stereo unspecified)	x	x	x	-1%	i	40µM*
Cc1ccccc1-n1nnnc1SCC(=O)c1ccc(Br)s1	x	x	x	x	x	25µM*
CC(=O)Nc1ccc(CNc2nc(NC(C)C)nc3cc(-c4ccccc4)sc23)cc1	x	x	x	u	i	45µM*
Cc1ccc(C)n1-c1ccc(C(=O)N2CCOCC2)cc1	4%	-8%	-12%	3%	-106%*	-6%
Cc1[nH]ccc(=O)c1OCc1c(Cl)cccc1Cl	1%	-4%	1%	-1%	-114%*	0%
CCCn1c(SCc2ncc(-c3ccc(F)cc3)o2)n[nH]c1=O	x	x	x	x	x	-17%
NC(=O)c1ccsc1NC(=O)COC(=O)c1cccc(Cl)c1Cl	x	x	x	x	x	-10%
COc1ccccc1OCc1nnc(SCC(=O)Nc2ccc(C)cc2)n1C	-1%	-1%	2%	-2%	i	2%
c1ccc2sc(N3CCOCC3)nc2c1	-4%	0%	-25%	-6%	i	0%
COc1ccc2c(c1)C1NC(=S)N[C@@](C)(O2)C1C(=O)Nc1ccccc1 (stereo partly specified)	2%	-4%	3%	0%	i	u
O=C(NCC1Cn2cccc2CN1Cc1ccccc1)c1ccc2cc[nH]c2c1 (stereo unspecified)	x	x	x	x	x	192%
O=C(Nc1ccc(Cl)cc1)c1nc2ccccc2nc1N1CCCCC1	x	x	x	x	x	1%
C/C(=N\NC(=S)NCc1ccccc1)c1ccc2ccccc2c1	x	-1%	u	-2%	i	45µM*
O=C(OCc1ccccc1)N1CCC2CC1c1cc(N3CCN(C(=S)NCCc4ccccc4)CC3)ccc12 (stereo unspecified)	x	x	x	2%	i	20µM*
NC(=O)c1nn(CC(=O)NCCc2ccccc2)c(=O)c2ccccc12	x	x	x	x	x	-5%
C=CCOc1c(Br)cc(/C=C2/C(=O)ON=C2C)cc1OC	0%	0%	-8%	-7%	i	16µM*
C=CCn1c(=O)c2ccccc2n2c(Sc3nnnn3-c3ccccc3)nnc12	-5%	1%	x	2%	-110%*	-17%
CC(C)Cn1c(-c2csc(C(C)C)c2)n[nH]c1=S	-7%	3%	0%	-11%	i	40µM*
CSc1nc(N(C)CCO)c2sc3c(c2n1)COC(C)(C)C3	x	x	x	x	x	16%
Cc1cc(C)n(-c2ccc(OCC(=O)O)nn2)n1	0%	0%	-5%	6%	i	0%
CCN(CC)c1ccc(-c2nnc(SCCS(=O)(=O)c3ccccc3)o2)cc1	x	x	x	x	x	22%
